Here are results for 14 compounds from PubChem BioAssay (NCATS).

Values without a mark were called inactive. Results filed as inconclusive are left out. Active and inactive are the calls of the source. Unless noted, the call rests on the fitted dose curve; in most records, active means well fitted curve in either direction with a large enough effect (not every such curve was filed as active); inconclusive means small, poorly fitted or top-dose-only effect, or another doubt; inactive means flat fitted curve, though single readings scatter.

The target in experiment [1] is Lysosomal acid glucosylceramidase (Homo sapiens) (UniProt P04062). Briefly: Glucocerebrosidase-p2 (AID 348; in the data active means potency below about 10 µM; further: potency means the concentration at half of the fitted maximal effect). The note with it: purified GBA, blue fluorogenic substrate, 40 min. The method in brief:
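Compounds titrated from 0.6 nM upwards against 0.2 nM enzyme in pH 5.9 citric acid/KH2PO4, taurocholate, tween-20; blue fluorogenic substrate 80 uM, 40 min room temperature, stopped and read Ex 365/Em 440 for AC50.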

Experiment [2] in a line: AP1 Signaling Pathway (AID 357). Further: on the % scale 0 is the no-effect control and ±100 the full control effect. The note with it: ME-180 AP-1-bla reporter, EGF-induced, beta-lactamase ratio, 5 h; at 7.69 µM (top of the series) unless noted. The procedure, abridged: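 Modulation of EGF-driven AP-1 transcription was assessed with a beta-lactamase reporter in ME-180 cells. Compound and EC50 EGF were co-incubated 5 hours at 37 °C before 2.5-hour CCF4 loading at room temperature and dual-emission reading.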

Experiment [3] concerns the target Cytochrome P450 1A2 (Homo sapiens) (UniProt P05177). Briefly: p450-cyp1a2 (AID 410; calls by dose curve; further: potency means the concentration at half of the fitted maximal effect;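 on activity change, negative = inhibition: -100% = full effect of reference inhibitor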). To be noted: recombinant CYP1A2, luciferin-ME demethylation, luminescence; series mostly up to 11.4 µM. The method in brief: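 Luminescent readout of luciferin formed from Luciferin-ME by human CYP1A2; data normalized against complete inhibition by 57 uM furafylline. Enzyme 20nM, substrate 100uM at Km, 100mM KPO4 buffer, 60 min reaction at room temperature.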

The nature of experiment [4]: NFAT Signaling Pathway (AID 444).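 Further: carbachol stimulus at about its EC50 of 1 µM final; on the % scale 0 is the no-effect control and ±100 the full control effect.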 To be noted: Jurkat NFAT-bla M1, carbachol, beta-lactamase ratio, 5 h; at 7.69 µM (top of the series) unless noted. The method in brief: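 Jurkat cells with NFAT-driven β-lactamase reporter and co-expressed M1 receptor, stimulated with carbachol (final 1 uM, ~EC50), compound titration, 5 h at 37 °C. CCF4 loaded 1 h at RT; 460/530 nm ratio gave %activity and AC50.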

Experiment [5] is described as follows: Stat Signaling Pathway (AID 446).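 Further: ME-180 cervical cancer cells given 40 pM IL-6 alongside compound; SIE-controlled beta-lactamase reporter measured as 460/530 nm FRET emission ratio; on the % scale 0 is the no-effect control and ±100 the full control effect.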 To be noted: ME-180 SIE beta-lactamase reporter, IL-6 stimulated, 5 h; at 7.69 µM (top of the series) unless noted. The procedure, abridged:
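Screening format detects activators and inhibitors alike: ME-180 SIE-bla cells stimulated at 40 pM IL-6 for 5 hrs with compound, then dual-emission beta-lactamase read at 405 nm excitation.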

Experiment [6] concerns the target Glucocorticoid receptor (Homo sapiens) (UniProt P04150). Kind of experiment: GR-GFP Redistribution (AID 450;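 active means compounds whose dose series gives a full or clear partial fitted curve of increased nuclear translocation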; further: potency means the concentration at half of the fitted maximal effect). To be noted: U2OS GR-GFP nuclear translocation, laser cytometry, 2 h.
The target is the same in experiment [7]. Kind of experiment: GR-EFC Redistribution (AID 451; calls by dose curve; further: potency means the concentration at half of the fitted maximal effect). To be noted: CHO-K1 GR-EFC translocation, beta-gal luminescence, 2 h. The method in brief:
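CHO-K1 cells expressing nuclear EA and GR-ED fragments of b-gal; compounds titrated up to 46 uM final, 2 h at 37 C. GR nuclear translocation read as complemented b-gal luminescence after 1 h RT detection.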

For experiment [8], the target named is Mitogen-activated protein kinase 10 (Mus musculus) (UniProt Q61831). Kind of experiment: JNK3 AlphaScreen Assay (AID 530).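 Further: kinase came from lysate of stimulated human HepG2 cells; signal reports phosphorylation of biotinylated GST-cJun 1-79 at Ser73 with 10 µM ATP; on the % scale 0 is the no-effect control and ±100 the full control effect.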 The note with it: JNK3 lysate, c-Jun phosphorylation; series mostly up to 11.4 µM. The method in brief:
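Pre-activated (IL-1β/TNFα) JNK3 in HepG2 lysates phosphorylates biotin-GST-cJun(1-79), 10 uM ATP; anti-phospho-cJun(Ser73) AlphaScreen read at room temperature, pH 7.6 Tris buffer. Compounds pre-incubated 15 min as titrations.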

Experiment [9] has as its target 3',5'-cyclic-AMP phosphodiesterase 4B (Homo sapiens) (UniProt Q07343). Briefly: qHTS Assay for Inhibitors of PDE-IV (AID 607; active means well fitted activation curve with a large enough effect in the main read-out, with a control signal flat, not every such curve was filed as active; further: % of control where 0% means no effect). To be noted: HEK293 ACTOne CNG channel cells, membrane potential fluorescence; series mostly up to 22.9 µM. The method in brief: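 The readout is membrane depolarisation from a cAMP-sensing CNG channel, detected with a potential dye at ex 535/em 590. Cells were HEK293-derived (endogenous PDE-IV) at 1000 cells/well, titrated up to 22.9 uM final.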
Background: Quantitative high-throughput screening tests each substance at several concentrations.

The target in experiment [10] is Cytochrome P450 3A4 (Homo sapiens) (UniProt P08684). Kind of experiment: qHTS Assay for Activators of Cytochrome P450 3A4 (AID 885; active means well fitted curve in the direction sought with a large enough effect; an effect the other way counts as inactive or inconclusive; further: nearly all actives have a fitted effect of over 65% in size). The note with it: recombinant CYP3A4, Luciferin-PPXE luminescence, 60 min; series mostly up to 11.4 µM. The procedure, abridged: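 Steps: enzyme/substrate mix dispensed; compound added, 10 min RT; NADPH regeneration solution added, 60 min RT; luciferin detection buffer stops reaction; 20 min later luminescence measured.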
Sequence of Cytochrome P450 3A4 (Homo sapiens) (P08684 whole entry, looked up): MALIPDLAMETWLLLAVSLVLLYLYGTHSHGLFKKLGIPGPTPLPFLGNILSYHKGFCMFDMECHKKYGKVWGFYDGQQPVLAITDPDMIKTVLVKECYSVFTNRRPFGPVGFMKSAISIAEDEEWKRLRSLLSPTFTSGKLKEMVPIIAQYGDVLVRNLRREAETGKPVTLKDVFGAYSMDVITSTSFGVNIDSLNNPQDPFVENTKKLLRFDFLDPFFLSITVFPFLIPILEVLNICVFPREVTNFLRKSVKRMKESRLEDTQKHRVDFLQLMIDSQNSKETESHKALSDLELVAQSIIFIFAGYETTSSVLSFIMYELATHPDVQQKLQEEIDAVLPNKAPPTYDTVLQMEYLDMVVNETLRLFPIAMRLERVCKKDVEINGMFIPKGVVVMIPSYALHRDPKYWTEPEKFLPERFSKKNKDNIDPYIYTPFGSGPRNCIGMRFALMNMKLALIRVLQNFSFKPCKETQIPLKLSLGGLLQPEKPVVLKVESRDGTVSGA

The target of experiment [11] is Cytochrome P450 2C19 (Homo sapiens) (UniProt P33261). Briefly: qHTS Assay for Inhibitors and Substrates of Cytochrome P450 2C19 (AID 899; active means well fitted curve in the direction sought with a large enough effect; an effect the other way counts as inactive or inconclusive; further: nearly all actives have a fitted effect of over 60% in size; further: potency means the concentration at half of the fitted maximal effect). To be noted: recombinant CYP2C19, luciferin-H EGE luminescence; series mostly up to 11.4 µM. The method in brief: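 5 nM human CYP2C19 with 10uM Luciferin-H EGE (at KM) in 50mM KPO4, compound preincubated 10 min at 37C, then NADPH regeneration for 60 min at 37C. Luciferin read by luminescence after detection reagent; normalized to 57uM ketoconazole as full inhibition.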
Sequence of Cytochrome P450 2C19 (Homo sapiens) (P33261 whole entry, looked up): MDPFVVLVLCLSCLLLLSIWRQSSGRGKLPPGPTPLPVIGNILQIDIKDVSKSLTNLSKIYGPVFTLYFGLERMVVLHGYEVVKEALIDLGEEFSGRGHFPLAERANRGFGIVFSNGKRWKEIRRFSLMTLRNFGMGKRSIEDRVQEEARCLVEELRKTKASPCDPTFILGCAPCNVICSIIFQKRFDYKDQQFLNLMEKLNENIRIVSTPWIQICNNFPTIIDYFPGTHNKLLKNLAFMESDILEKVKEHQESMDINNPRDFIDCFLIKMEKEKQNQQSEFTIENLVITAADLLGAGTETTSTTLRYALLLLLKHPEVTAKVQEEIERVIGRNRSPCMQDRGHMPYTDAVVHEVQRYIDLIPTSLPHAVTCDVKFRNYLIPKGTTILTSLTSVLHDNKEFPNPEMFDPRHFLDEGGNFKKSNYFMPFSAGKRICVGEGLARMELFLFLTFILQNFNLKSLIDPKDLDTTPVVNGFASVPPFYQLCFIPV

Experiment [12] has as its target Cytochrome P450 2D6 (Homo sapiens) (UniProt P10635). Kind of experiment: qHTS Assay for Inhibitors and Substrates of Cytochrome P450 2D6 (AID 891; active means well fitted curve in the direction sought with a large enough effect; an effect the other way counts as inactive or inconclusive; further: nearly all actives have a fitted effect of over 60% in size; further: potency means the concentration at half of the fitted maximal effect). The note with it: recombinant CYP2D6, luciferin-ME EGE luminescence; series mostly up to 11.4 µM. The procedure, abridged: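 Human CYP2D6 (5 nM) with 30 uM Luciferin-ME EGE (at Km) in 100 mM KPO4, compound preincubated 10 min, then NADPH regeneration system for 60 min at room temperature. Luciferin read by luminescence; normalized to 1.43 uM quinidine.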

Sequence of Cytochrome P450 1A2 (Homo sapiens) (P05177 whole entry, looked up): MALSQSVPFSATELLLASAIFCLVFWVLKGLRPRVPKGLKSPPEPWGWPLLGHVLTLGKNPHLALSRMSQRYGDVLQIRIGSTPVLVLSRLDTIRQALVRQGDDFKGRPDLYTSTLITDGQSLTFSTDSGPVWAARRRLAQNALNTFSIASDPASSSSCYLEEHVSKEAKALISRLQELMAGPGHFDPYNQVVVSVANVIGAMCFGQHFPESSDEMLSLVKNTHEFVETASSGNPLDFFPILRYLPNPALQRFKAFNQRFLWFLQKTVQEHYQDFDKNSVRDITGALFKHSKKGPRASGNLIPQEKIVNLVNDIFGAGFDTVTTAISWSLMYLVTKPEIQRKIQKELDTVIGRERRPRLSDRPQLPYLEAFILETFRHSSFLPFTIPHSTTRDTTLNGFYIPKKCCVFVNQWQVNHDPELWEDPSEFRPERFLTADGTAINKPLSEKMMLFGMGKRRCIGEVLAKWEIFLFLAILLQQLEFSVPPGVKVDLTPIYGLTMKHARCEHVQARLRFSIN
Sequence of Lysosomal acid glucosylceramidase (Homo sapiens) (P04062 whole entry, looked up): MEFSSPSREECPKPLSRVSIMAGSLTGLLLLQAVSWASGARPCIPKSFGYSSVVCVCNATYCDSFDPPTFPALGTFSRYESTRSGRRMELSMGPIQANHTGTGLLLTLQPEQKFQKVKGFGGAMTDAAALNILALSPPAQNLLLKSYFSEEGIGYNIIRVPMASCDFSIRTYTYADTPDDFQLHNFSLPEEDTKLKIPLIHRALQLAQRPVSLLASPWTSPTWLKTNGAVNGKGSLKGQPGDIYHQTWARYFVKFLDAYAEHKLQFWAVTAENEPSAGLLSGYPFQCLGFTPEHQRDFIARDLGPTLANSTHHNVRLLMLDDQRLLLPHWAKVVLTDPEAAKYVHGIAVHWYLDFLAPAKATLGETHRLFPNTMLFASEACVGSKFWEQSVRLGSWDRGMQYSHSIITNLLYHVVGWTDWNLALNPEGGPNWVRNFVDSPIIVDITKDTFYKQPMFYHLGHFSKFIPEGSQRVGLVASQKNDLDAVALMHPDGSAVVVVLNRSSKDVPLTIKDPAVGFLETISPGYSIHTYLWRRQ
Sequence of Glucocorticoid receptor (Homo sapiens) (P04150 whole entry, looked up): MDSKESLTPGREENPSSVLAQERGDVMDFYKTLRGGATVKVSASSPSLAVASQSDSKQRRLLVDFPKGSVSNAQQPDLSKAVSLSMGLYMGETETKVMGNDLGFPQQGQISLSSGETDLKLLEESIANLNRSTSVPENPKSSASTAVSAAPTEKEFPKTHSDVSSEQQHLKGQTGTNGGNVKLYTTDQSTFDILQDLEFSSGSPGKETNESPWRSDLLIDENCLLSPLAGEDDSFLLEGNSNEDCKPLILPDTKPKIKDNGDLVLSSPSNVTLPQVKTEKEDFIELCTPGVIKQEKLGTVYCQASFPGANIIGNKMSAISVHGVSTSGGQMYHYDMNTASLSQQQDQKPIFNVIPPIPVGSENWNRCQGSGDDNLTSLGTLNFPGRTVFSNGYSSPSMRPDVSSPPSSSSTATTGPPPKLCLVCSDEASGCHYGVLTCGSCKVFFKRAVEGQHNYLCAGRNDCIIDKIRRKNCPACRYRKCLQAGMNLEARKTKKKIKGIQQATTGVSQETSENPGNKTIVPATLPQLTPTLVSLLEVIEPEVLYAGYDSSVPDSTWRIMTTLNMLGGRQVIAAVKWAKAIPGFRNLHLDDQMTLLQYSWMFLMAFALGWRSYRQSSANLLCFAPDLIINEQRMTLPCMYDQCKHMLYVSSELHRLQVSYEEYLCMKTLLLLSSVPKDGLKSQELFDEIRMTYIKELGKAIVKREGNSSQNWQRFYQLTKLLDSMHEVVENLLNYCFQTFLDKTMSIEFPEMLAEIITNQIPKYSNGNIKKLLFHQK
Sequence of Cytochrome P450 2D6 (Homo sapiens) (P10635 whole entry, looked up): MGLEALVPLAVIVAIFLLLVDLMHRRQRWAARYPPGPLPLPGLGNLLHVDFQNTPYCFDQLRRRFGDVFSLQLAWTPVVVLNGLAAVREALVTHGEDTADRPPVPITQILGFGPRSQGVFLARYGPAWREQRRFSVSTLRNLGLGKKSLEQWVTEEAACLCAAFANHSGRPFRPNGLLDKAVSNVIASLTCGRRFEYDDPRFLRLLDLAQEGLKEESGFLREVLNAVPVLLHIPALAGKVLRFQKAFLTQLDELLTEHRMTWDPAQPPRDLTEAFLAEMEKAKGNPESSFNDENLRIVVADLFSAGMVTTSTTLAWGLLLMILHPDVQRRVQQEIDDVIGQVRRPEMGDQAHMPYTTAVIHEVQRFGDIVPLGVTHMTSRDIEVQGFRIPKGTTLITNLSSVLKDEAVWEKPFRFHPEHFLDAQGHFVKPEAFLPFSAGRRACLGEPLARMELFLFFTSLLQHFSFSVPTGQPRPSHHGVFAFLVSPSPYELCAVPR
Sequence of 3',5'-cyclic-AMP phosphodiesterase 4B (Homo sapiens) (Q07343 whole entry, looked up): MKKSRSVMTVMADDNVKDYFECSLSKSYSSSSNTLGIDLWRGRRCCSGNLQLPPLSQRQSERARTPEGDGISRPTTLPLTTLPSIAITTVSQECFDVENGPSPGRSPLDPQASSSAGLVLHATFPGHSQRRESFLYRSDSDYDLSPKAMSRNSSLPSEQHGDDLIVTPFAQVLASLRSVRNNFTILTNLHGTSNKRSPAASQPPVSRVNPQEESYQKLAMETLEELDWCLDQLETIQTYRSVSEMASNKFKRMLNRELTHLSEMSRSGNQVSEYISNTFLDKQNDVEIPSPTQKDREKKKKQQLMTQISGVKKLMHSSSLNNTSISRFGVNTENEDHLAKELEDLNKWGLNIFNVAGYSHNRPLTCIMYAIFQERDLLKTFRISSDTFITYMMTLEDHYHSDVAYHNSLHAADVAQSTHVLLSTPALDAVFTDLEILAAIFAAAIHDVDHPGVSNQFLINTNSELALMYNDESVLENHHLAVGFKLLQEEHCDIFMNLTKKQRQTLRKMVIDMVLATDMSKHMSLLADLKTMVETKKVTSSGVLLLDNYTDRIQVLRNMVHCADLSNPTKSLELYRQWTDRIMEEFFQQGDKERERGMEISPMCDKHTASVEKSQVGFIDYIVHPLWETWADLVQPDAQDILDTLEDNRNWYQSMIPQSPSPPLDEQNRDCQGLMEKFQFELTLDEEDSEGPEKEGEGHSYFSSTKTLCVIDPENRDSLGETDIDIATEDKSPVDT

Turning to `c1ccc(C2=NN[C@@H]3c4ccccc4-c4ccccc4N3C2)cc1`, the Potency was over 11.4 µM in experiment [1], 0.2 µM (active) in experiment [3], over 46 µM in experiment [6] and over 9.22 µM in experiment [7]. The activity change, negative = inhibition was -18.5% in [2] and -9.73% in [4]. Also, in experiment [5], the activity, negative = inhibition was -6.54%. Besides, the Potency entry in experiment [8], in experiment [9] and in [10] was “inactive” in each case.

In the case of `O=c1cnc2cnc(Oc3ccccc3)nc2n1Cc1ccc(F)cc1`, the Potency in experiment [1] is over 11.4 µM; in experiment [3] it was 15.8 µM (active); in [6], over 9.22 µM; in experiment [7], over 46 µM; in [11], 2510 nM (active). Further, the activity change, negative = inhibition in experiment [2] was -8.79%; in experiment [4] it was -4.49%. For the same compound, in experiment [5], the activity, negative = inhibition is 18.8%. The Potency entry in experiment [8], in experiment [9] and in [10] was “inactive” throughout.

`Cc1c(N2CCCC2)cc2c(c1NC(=O)c1ccccc1Cl)C(C)(C)CC2(C)C`: the Potency is over 11.4 µM in [1], over 46 µM in [6], over 9.22 µM in experiment [7] and 794 nM (active) in experiment [11]. The activity change, negative = inhibition was -3.93% in [2], -13.1% [at 2.29 µM] in [3] and -10.2% in experiment [4]. In addition, the activity, negative = inhibition in experiment [5] was -9.5%. Further, the Potency result in experiment [8], in [9] and in [10] was “inactive” each time.

As to `Cc1ccc(N=Nc2ccc(N)cc2C)c(S(N)(=O)=O)c1`, the Potency is over 11.4 µM in experiment [1], 0.501 µM (active) in [3], over 46 µM in [6] and over 9.22 µM in [7]. The activity change, negative = inhibition was 2.62% in [2] and 15.6% in experiment [4]. Besides, the activity, negative = inhibition in experiment [5] is -6.29%. Moreover, the Potency result in experiment [8], in [9] and in experiment [10] was “inactive” throughout.

As for `NC1=C(O)C(=O)[C@H](c2c[nH]c3ccc(OCc4ccccc4)cc23)O1`, the Potency in experiment [1] was over 11.4 µM; in experiment [3] it was 3.98 µM (active); in experiment [6], over 46 µM; in experiment [7], over 9.22 µM. For the same compound, the activity change, negative = inhibition in experiment [2] is -18.8%; in experiment [4] it was 7.15%. Further, the activity, negative = inhibition in experiment [5] is -6.03%. Further, the Potency result in experiment [8], in experiment [9] and in experiment [10] was “inactive” throughout.

Consider `Cc1ccc(C)c(NC(=O)NCc2ccc(Cl)cc2)c1`, for which the Potency is over 11.4 µM in experiment [1]; 0.794 µM (active) in experiment [3]; over 46 µM in experiment [6]; over 9.22 µM in [7]; 3980 nM (active) in [12]; 1580 nM (active) in experiment [11]. The results for the activity change, negative = inhibition in [2] and in experiment [4] were 4.89% and -4.37%, respectively. The activity, negative = inhibition in experiment [5] is 8.15%. The Potency result in experiment [8], in experiment [9] and in experiment [10] was “inactive” each time.

Turning to `N/C(CC(=O)Nc1cc(C(F)(F)F)ccc1Cl)=N\O`, the Potency in experiment [1] was over 11.4 µM; in [3], 1.58 µM (active); in [6], over 46 µM; in experiment [7], over 9.22 µM. The activity change, negative = inhibition is -3.52% in experiment [2] and 11.5% in [4]. Moreover, in [5], the activity, negative = inhibition was -1.63%. Also, the Potency result in experiment [8], in experiment [9], in experiment [10] and in [11] was “inactive” throughout.

Take `COc1c(O)ccc2c1CN1CCc3cc4c(cc3[C@@H]1C2)OCO4`: the Potency is over 11.4 µM in [1]; 0.501 µM (active) in [3]; over 46 µM in experiment [6]; over 9.22 µM in [7]; 158 nM (active) in [12]. For the same compound, the results for the activity change, negative = inhibition in [2] and in experiment [4] were -4.62% and -25.2%, respectively. Moreover, the activity, negative = inhibition in experiment [5] was 7.58%. Also, the Potency entry in experiment [8], in experiment [9] and in [10] was “inactive” in each case.

For `O=C(O)c1cc(-c2ccncc2)nc2ccccc12`, the Potency is over 11.4 µM in experiment [1], over 46 µM in experiment [6] and over 9.22 µM in experiment [7]. Also, the activity change, negative = inhibition in [2] is 3.07%; in [4], -5.13%. Also, the Potency result in experiment [3], in experiment [8], in [9] and in [10] was “inactive” throughout. In addition, in [5], the activity, negative = inhibition was -5.62%.

Consider `Cn1ncc2c(NCCc3ccccc3)nc(Cl)nc21`, for which the Potency in experiment [1] is over 11.4 µM; in experiment [3] it was 2.51 µM (active); in experiment [6] it was over 46 µM; in [7] it was over 9.22 µM; in experiment [12], 126 nM (active); in [11], 126 nM (active). The results for the activity change, negative = inhibition in [2] and in [4] were -2.77% and 2.58%, respectively. In addition, in [5], the activity, negative = inhibition was -19.5%. The Potency result in [8], in experiment [9] and in experiment [10] was “inactive” each time.

With `N#C/C(=C\NC(=S)c1ccncc1)c1nc2ccccc2s1`, the Potency in experiment [1] was over 11.4 µM; in [3] it was 3.16 µM (active); in experiment [6], over 46 µM; in experiment [7] it was over 9.22 µM. For the same compound, the activity change, negative = inhibition in experiment [2] is -3.92%; in experiment [4], 8.12%. Moreover, the activity, negative = inhibition in experiment [5] is 11.3%. The Potency entry in [8], in experiment [9] and in [10] was “inactive” each time.

Take `Cc1[nH]c2c(C)ccc(C)c2c1CC(=O)O`: the Potency in experiment [1] was over 11.4 µM; in experiment [3] it was 3.16 µM (active); in [6], over 46 µM; in experiment [7], over 9.22 µM; in experiment [11], 316 nM (active). Also, the results for the activity change, negative = inhibition in experiment [2] and in experiment [4] were -6.88% and 10.6%, respectively. Besides, the activity, negative = inhibition in experiment [5] was 9.85%. Also, the Potency result in [8], in [9] and in experiment [10] was “inactive” throughout.

For the compound `CC(C)(C)CC(C)(C)c1cc(O)c(O)c(CN2CCCCC2)c1`, the Potency in experiment [1] is over 11.4 µM; in [6], over 46 µM; in [7], over 9.22 µM. Further, the activity change, negative = inhibition in experiment [2] is 0.737%; in experiment [4] it was -28.7%. The Potency result in experiment [3], in experiment [8], in experiment [9] and in experiment [10] was “inactive” each time. In [5], the activity, negative = inhibition is 3.86%.

As to `CC1(C)[C@@H]2CC[C@@](C)(C2)[C@H]1OC(=O)c1ccccc1C(=O)O`, the Potency is over 11.4 µM in experiment [1], over 46 µM in [6] and over 9.22 µM in experiment [7]. Moreover, the activity change, negative = inhibition in experiment [2] was -1.12%; in experiment [4], 4.7%. Moreover, the Potency result in experiment [3], in experiment [8], in experiment [9], in [10], in [12] and in experiment [11] was “inactive” each time. For the same compound, the activity, negative = inhibition in [5] is -3.05%.
